Several values for one entry are separate records, joined by “and”; a condition that tells them apart may be missing. Identical values can stand only once. Results filed as inconclusive are left out. A structure can be active in one record and inactive in another. Activity calls are given as the source filed them. The calls were made as follows, unless noted: active = hit-call score of the fitted dose curve at least 0.9, where 1 is the maximum; inactive = score below 0.9.
How the values were obtained:
[1] = read-out: NAD(P)H dehydrogenase [quinone] 1 (NQO1), NQO1 (gene 1728); test: LTEA_HepaRG_NQO1: Life Technologies and Expression Analysis (LTEA) Assay for NAD(P)H dehydrogenase [quinone] 1 (NQO1) using HepaRG (AID 2283526); details: mRNA level, 48 h; actives raise or lower the signal
Outline: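 Human HepaRG hepatic cells received chemicals for 48 h in serum-free induction medium with 0.5% DMSO, up to 100 uM. Expression was assessed by TaqMan qRT-PCR against housekeeping controls and fitted bidirectionally against DMSO.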

[2] = read-out: Nuclear factor erythroid 2-related factor 2 (Homo sapiens) (UniProt Q16236); test: LTEA_HepaRG_NFE2L2: Life Technologies and Expression Analysis (LTEA) Assay for Nuclear factor erythroid 2-related factor 2 (NFE2L2) Transcription Factor using HepaRG (AID 2283527); details: mRNA level, 48 h; actives raise or lower the signal
Outline: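 Transcript level of NFE2L2 is the read-out, measured by microfluidic TaqMan qRT-PCR and normalized to three housekeeping genes. Human HepaRG cultures received test chemical for 48 h at up to 100 uM in half-log steps. Gain or loss of signal is fitted relative to 0.5% DMSO.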

[3] = read-out: succinate dehydrogenase complex iron sulfur subunit B (SDHB), SDHB (gene 6390); test: LTEA_HepaRG_SDHB: Life Technologies and Expression Analysis (LTEA) Assay for succinate dehydrogenase complex iron sulfur subunit B (SDHB) using HepaRG (AID 2283528); details: mRNA level, 48 h; actives raise or lower the signal
Outline: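 Readout is SDHB transcript level by qRT-PCR, normalised to three housekeeping genes and fitted bidirectionally against 0.5% DMSO vehicle. Human HepaRG cells were treated for 48 h at up to 100 uM.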

[4] = read-out: Signal transducer and activator of transcription 3 (Homo sapiens) (UniProt P40763); test: LTEA_HepaRG_STAT3: Life Technologies and Expression Analysis (LTEA) Assay for Signal transducer and activator of transcription (STAT3) using HepaRG (AID 2283529); details: mRNA level, 48 h; actives raise or lower the signal
Outline: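 Read-out is STAT3 mRNA level by qRT-PCR, normalized to three housekeeping genes, in human HepaRG liver cells treated for 48 h. Concentrations ran from 100 uM downward in half-log steps; curves were fitted for gain or loss relative to 0.5% DMSO.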

[5] = read-out: solute carrier (SLCO1B1), SLCO1B1 (gene 10599); test: LTEA_HepaRG_SLCO1B1: Life Technologies and Expression Analysis (LTEA) Assay for solute carrier (SLCO1B1) using HepaRG (AID 2283530); details: mRNA level, 48 h; actives raise or lower the signal
Outline: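 SLCO1B1 transcript levels were quantified by TaqMan qRT-PCR using three housekeeping genes for normalization. This followed 48 h chemical exposure (100 uM top, half-log, 8 points, 0.5% DMSO) of HepaRG liver cells, with gain or loss fitted relative to DMSO.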

[6] = read-out: sulfotransferase 2A1 (SULT2A1), SULT2A1 (gene 6822); test: LTEA_HepaRG_SULT2A1: Life Technologies and Expression Analysis (LTEA) Assay for sulfotransferase 2A1 (SULT2A1) using HepaRG (AID 2283531); details: mRNA level, 48 h; actives raise or lower the signal
Outline: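 Expression change of SULT2A1, by qRT-PCR with three housekeeping-gene normalization, was scored bidirectionally versus DMSO. Cells: differentiated HepaRG, dosed in duplicate for 48 h across 8 points, highest 100 µM, half-log dilution, 0.5% DMSO.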

[7] = read-out: Transforming Growth Factor (TGFA), TGFA (gene 7039); test: LTEA_HepaRG_TGFA: Life Technologies and Expression Analysis (LTEA) Assay for Transforming Growth Factor (TGFA) using HepaRG (AID 2283532); details: mRNA level, 48 h; actives raise or lower the signal
Outline: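 HepaRG (human liver line), 48 h exposure, 8 conc. half-log down from 100 uM, 0.5% DMSO vehicle, duplicates; serum-free induction medium. TGFA mRNA by TaqMan qRT-PCR, ACTB/GAPDH/POLR2A normalization; gain/loss fit vs DMSO.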

[8] = read-out: Transforming Growth Factor (TGFB1), TGFB1 (gene 7040); test: LTEA_HepaRG_TGFB1: Life Technologies and Expression Analysis (LTEA) Assay for Transforming Growth Factor (TGFB1) Transporter using HepaRG (AID 2283533); details: mRNA level, 48 h; actives raise or lower the signal
Outline: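 TGFB1 transcript measured by qRT-PCR with normalisation to three housekeeping genes (ACTB, GAPDH, POLR2A); human HepaRG line treated in duplicate for 48 hr with an 8-point series topping at 100 uM, 0.5% DMSO vehicle, bidirectionally fitted.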

TIMP1, TIMP1 (gene 7076) = test: LTEA_HepaRG_TIMP1: Life Technologies and Expression Analysis (LTEA) Assay for TIMP1 using HepaRG (AID 2283534); details: mRNA level, 48 h; actives raise or lower the signal
Outline: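 Bidirectional change in TIMP1 transcript versus 0.5% DMSO, measured by TaqMan qRT-PCR with three housekeeping genes for normalization. HepaRG human liver cells dosed 48 h in duplicate, top concentration 100 uM with half-log dilutions.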

[9] = read-out: Tumor necrosis factor receptor 1 (TNFRSF1A), TNFRSF1A (gene 7132); test: LTEA_HepaRG_TNFRSF1A: Life Technologies and Expression Analysis (LTEA) Assay for Tumor necrosis factor receptor 1 (TNFRSF1A) using HepaRG (AID 2283535); details: mRNA level, 48 h; actives raise or lower the signal
Outline: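 mRNA measured by qRT-PCR (TaqMan, Fluidigm arrays) against ACTB/GAPDH/POLR2A housekeepers after 48 h chemical exposure of HepaRG cells. Top concentration 100 uM, half-log 8-point series, duplicates; vehicle 0.5% DMSO, both fit directions.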

[10] = read-out: Thyroid Hormone Responsive (THRSP), THRSP (gene 7069); test: LTEA_HepaRG_THRSP: Life Technologies and Expression Analysis (LTEA) Assay for Thyroid Hormone Responsive (THRSP) using HepaRG (AID 2283536); details: mRNA level, 48 h; actives raise or lower the signal
Outline: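 mRNA induction or loss relative to 0.5% DMSO vehicle was fitted bidirectionally across an eight-point curve whose highest exposure was 100 uM. Human HepaRG liver cells received chemicals in duplicate over 48 h before RNA extraction.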

[11] = read-out: Cellular tumor antigen p53 (Homo sapiens) (UniProt P04637); test: LTEA_HepaRG_TP53: Life Technologies and Expression Analysis (LTEA) Assay for Tumor Protein P53 (TP53) using HepaRG (AID 2283537); details: mRNA level, 48 h; actives raise or lower the signal
Outline: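 Read-out is TP53 transcript level by microfluidic qRT-PCR, normalised to three housekeeping genes and fitted bidirectionally against DMSO. Human HepaRG cells received compounds for 48 h, highest concentration 100 uM.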

[12] = read-out: UDP glucuronosyltransferase (UGT1A1), UGT1A1 (gene 54658); test: LTEA_HepaRG_UGT1A1: Life Technologies and Expression Analysis (LTEA) Assay for UDP glucuronosyltransferase (UGT1A1) using HepaRG (AID 2283538); details: mRNA level, 48 h; actives raise or lower the signal
Outline: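 Human liver HepaRG cultures receive test chemical for 48 h, up to 100 uM in 0.5% DMSO, with phenobarbital induction controls. UGT1A1 mRNA is measured by qRT-PCR and normalized to ACTB, GAPDH and POLR2A.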

[13] = read-out: UDP glucuronosyltransferase (UGT1A6), UGT1A6 (gene 54578); test: LTEA_HepaRG_UGT1A6: Life Technologies and Expression Analysis (LTEA) Assay for UDP glucuronosyltransferase (UGT1A6) using HepaRG (AID 2283539); details: mRNA level, 48 h; actives raise or lower the signal
Outline: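 Expression was quantified by TaqMan qRT-PCR on Fluidigm arrays with ACTB/GAPDH/POLR2A normalization and bidirectional fitting against 0.5% DMSO. HepaRG cells (~100,000/well) were treated in duplicate for 48 h at eight half-log concentrations up to 100 uM in serum-free induction medium.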

[14] = read-out: X-box binding protein 1 (XBP1), XBP1 (gene 7494); test: LTEA_HepaRG_XBP1: Life Technologies and Expression Analysis (LTEA) Assay for X-box binding protein 1 (XBP1) using HepaRG (AID 2283540); details: mRNA level, 48 h; actives raise or lower the signal
Outline: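 XBP1 transcript by qRT-PCR (housekeeping-normalized: ACTB, GAPDH, POLR2A) after 48 h chemical treatment of HepaRG cells, 8-point half-log series topping at 100 uM, vehicle 0.5% DMSO. Gain and loss of signal fitted relative to DMSO.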

[15] = LTEA_HepaRG_LDH_cytotoxicity: Cytotoxicity Assessment in the Life Technologies and Expression Analysis (LTEA) Assay (AID 2283563; active = hit-call score of the fitted dose curve at least 0.9, where 1 is the maximum;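 as to AC50: LDH activity released into spent culture medium as a marker of cell death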)
Outline: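 LDH release into culture medium read after 48 h chemical treatment of HepaRG cells. Duplicate wells, eight-point half-log series topping at 100 uM, 0.5% DMSO vehicle and baseline.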

[16] = ATG_XTT_Cytotoxicity: Cytotoxicity Assessment in the Attagene TRANS-FACTORIAL HepG2 Assay (AID 2283584; active = hit-call score of the fitted dose curve at least 0.9, where 1 is the maximum)
Outline: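 Viability endpoint from XTT after 24 h chemical exposure of reporter-transfected human HepG2 liver cells; signal loss fitted relative to DMSO negative control.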

[17] = TOX21_p53_BLA_p2_viability: Viability Assessment in the Tox21 HCT-116 p53 Agonism Beta-lactamase Assay, Phase 2 (AID 2283591; active = hit-call score of the fitted dose curve at least 0.9, where 1 is the maximum;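 also: compound exposure lasted 16 h at 37 °C; actives lower the ATP signal meaning cytotoxicity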)
Outline: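 Cytotoxicity readout: CellTiter-Glo ATP luminescence, 30 min at room temperature, after the beta-lactamase read. Cells were HCT116 exposed 16 h at 37C to compounds pin-transferred at 217-fold dilution from DMSO stocks.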

[18] = target: Cellular tumor antigen p53 (Homo sapiens) (UniProt P04637); test: TOX21_p53_BLA_p2_ratio: Tox21 HCT-116 p53 Agonism Beta-lactamase Assay, Ratio, Phase 2 (AID 2283592; active = hit-call score of the fitted dose curve at least 0.9, where 1 is the maximum)
Outline: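 Gain-of-signal p53 agonism was scored from the beta-lactamase FRET ratio (460/530 nm, 405 nm excitation) in HCT116 cells treated 16 h at 37C, 5% CO2, with DMSO serving as negative control and baseline.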

[19] = TOX21_p53_BLA_p3_viability: Viability Assessment in the Tox21 HCT-116 p53 Agonism Beta-lactamase Assay, Phase 3 (AID 2283593; active = hit-call score of the fitted dose curve at least 0.9, where 1 is the maximum;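 also: cells exposed to compound for 16 h before reading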)
Outline: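 Cellular ATP was quantified by CellTiter-Glo luminescence, read after 30 min at room temperature. Beforehand, HCT116 cells (4000/well) received compound 5 h post-seeding, 217-fold diluted from DMSO, then incubated 16 h at 37C.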

Measured: AC50

Sequence of Signal transducer and activator of transcription 3 (Homo sapiens) (P40763 whole entry, looked up): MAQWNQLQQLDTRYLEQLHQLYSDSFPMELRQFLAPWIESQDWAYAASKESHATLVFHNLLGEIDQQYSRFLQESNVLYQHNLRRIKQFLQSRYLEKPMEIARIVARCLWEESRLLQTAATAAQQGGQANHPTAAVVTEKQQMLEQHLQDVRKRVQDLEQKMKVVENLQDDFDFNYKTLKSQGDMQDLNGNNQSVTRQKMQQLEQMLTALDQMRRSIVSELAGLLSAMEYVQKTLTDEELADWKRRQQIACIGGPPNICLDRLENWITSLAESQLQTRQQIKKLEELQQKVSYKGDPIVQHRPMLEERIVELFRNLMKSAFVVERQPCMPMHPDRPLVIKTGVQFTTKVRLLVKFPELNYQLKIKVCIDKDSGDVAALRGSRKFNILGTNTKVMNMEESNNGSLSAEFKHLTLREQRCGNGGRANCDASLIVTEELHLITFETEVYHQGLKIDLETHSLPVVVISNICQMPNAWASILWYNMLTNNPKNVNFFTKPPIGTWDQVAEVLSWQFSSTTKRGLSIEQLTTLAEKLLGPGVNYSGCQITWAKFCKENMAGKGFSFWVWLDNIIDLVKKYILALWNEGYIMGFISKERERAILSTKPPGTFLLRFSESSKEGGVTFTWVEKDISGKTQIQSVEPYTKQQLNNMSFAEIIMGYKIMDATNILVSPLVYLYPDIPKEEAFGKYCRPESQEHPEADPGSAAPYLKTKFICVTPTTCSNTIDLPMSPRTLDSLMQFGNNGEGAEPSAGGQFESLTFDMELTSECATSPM
Sequence of Nuclear factor erythroid 2-related factor 2 (Homo sapiens) (Q16236 whole entry, looked up): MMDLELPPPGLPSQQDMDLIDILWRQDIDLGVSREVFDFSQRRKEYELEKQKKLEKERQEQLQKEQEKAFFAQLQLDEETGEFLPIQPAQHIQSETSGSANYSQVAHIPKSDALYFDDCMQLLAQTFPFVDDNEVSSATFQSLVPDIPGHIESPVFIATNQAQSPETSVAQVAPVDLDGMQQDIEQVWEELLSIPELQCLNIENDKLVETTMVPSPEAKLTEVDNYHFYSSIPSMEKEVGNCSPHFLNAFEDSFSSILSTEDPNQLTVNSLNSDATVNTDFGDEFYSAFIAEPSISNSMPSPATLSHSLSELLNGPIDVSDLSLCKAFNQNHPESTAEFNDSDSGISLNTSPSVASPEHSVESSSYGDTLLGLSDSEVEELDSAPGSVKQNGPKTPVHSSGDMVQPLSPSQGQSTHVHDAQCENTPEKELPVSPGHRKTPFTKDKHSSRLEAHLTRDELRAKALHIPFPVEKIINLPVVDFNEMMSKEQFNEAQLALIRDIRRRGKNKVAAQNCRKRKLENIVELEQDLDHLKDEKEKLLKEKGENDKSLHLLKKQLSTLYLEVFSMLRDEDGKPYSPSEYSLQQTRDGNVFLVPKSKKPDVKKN
Sequence of Cellular tumor antigen p53 (Homo sapiens) (P04637 whole entry, looked up): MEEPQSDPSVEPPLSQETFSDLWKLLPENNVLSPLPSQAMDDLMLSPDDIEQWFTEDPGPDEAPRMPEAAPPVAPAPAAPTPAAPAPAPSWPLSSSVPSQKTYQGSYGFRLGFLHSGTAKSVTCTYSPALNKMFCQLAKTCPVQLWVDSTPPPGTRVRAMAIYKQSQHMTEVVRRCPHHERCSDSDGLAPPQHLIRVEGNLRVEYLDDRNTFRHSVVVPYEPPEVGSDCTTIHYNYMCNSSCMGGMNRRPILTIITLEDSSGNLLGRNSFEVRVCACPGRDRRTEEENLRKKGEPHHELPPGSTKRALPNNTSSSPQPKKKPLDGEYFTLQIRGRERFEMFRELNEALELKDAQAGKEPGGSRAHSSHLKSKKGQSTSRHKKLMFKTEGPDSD

Oc1ccccc1-c1ccccc1
inactive: all assays above

CS/C(C)=N/OC(=O)N(C)SN(C)C(=O)O/N=C(\C)SC
not listed: [9] | [12] | [16] | [17] | [19]
inactive: all other assays above

COP(N)(=O)SC (centres undefined)
not listed: [9] | [12] | [16] | [18]
inactive: all other assays above

CCNc1nc(Cl)nc(NC(C)C)n1
not listed: [9] | [12] | [17] | [19]
inactive: all other assays above

C=CCC1=C(C)[C@@H](OC(=O)[C@@H]2[C@@H](C=C(C)C)C2(C)C)CC1=O
not listed: [4] | [12] | [15] | [16]
inactive: all other assays above

COP(=S)(OC)Oc1nc(Cl)c(Cl)cc1Cl
not listed: [9] | [12]
inactive: all other assays above

COc1nc(C)nc(NC(=O)NS(=O)(=O)c2ccccc2Cl)n1
inactive: [17] | [18]

Cc1ccc(-c2c(Cl)nc(C#N)n2S(=O)(=O)N(C)C)cc1
active: [3] 2.73 µM | [4] 18.4 µM | [5] 31.1 µM | [6] 10.3 µM | TIMP1, TIMP1 (gene 7076) 22.4 µM | [10] 6.18 µM | [13] 27.4 µM | [14] 90.6 µM | [15] 8.94 µM | [17] 68.9 µM | [18] 8.72 µM
inactive: [1] | [2] | [7] | [8] | [11] | [19]

N#CC(CCc1ccc(Cl)cc1)(Cn1cncn1)c1ccccc1 (centres undefined)
active: [2] 72.4 µM | [5] 83.6 µM | [6] 77.2 µM | [7] 77 µM | [8] 66.7 µM | [10] 90.7 µM | [11] 75.5 µM | [13] 81.9 µM | [14] 80.3 µM | [15] 37.5 µM | [17] 56 µM
inactive: [1] | [3] | [4] | TIMP1, TIMP1 (gene 7076) | [18] | [19]

N#Cc1cc(Br)c(O)c(Br)c1
inactive: [7] | [17] | [19]
active: [1] 11.9 µM | [2] 10.3 µM | [3] 7.28 µM | [4] 3.27 µM | [5] 17.8 µM | [6] 25.7 µM | [8] 14.2 µM | TIMP1, TIMP1 (gene 7076) 10.2 µM | [10] 22.6 µM | [11] 10.4 µM | [13] 23.5 µM | [14] 10.5 µM | [15] 66.8 µM | [18] 40 µM and 56 µM

CN(C)C(=S)SSC(=S)N(C)C
active: [18] 33 µM
inactive: [1] | [2] | [3] | [4] | [5] | [6] | [7] | [8] | TIMP1, TIMP1 (gene 7076) | [10] | [11] | [13] | [14] | [15] | [17] | [18] | [19]

Cc1cc(Cl)ccc1OCC(=O)O
active: [6] 85.8 µM
not listed: [9] | [12]
inactive: all other assays above

COC(=O)C(C)Oc1ccc(Oc2ccc(Cl)cc2Cl)cc1 (centres undefined)
active: [10] 40 µM
not listed: [9] | [12] | [16] | [19]
inactive: all other assays above

CNC(=O)ON=CC(C)(C)SC
not listed: [9] | [12]
inactive: all other assays above
